Source: PubChem
VP16 counter: Gal4-VP16 reporter inhibition counter-screen; Drosophila S2 Gal4-VP16 UAS-luciferase, luminescence, 20 h; 3.5% of 310,000 active; Potency, µM (top dose mostly 53.6 µM), for inactives: top-dose activity, negative = inhibition, hits mostly inhibitors;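 note: Gal4-VP16 expression switched on by copper sulfate through the metallothionein promoter; potency is the fitted concentration of half-maximal effect; nearly all actives have a fitted effect of over 50% in size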
DT40 TDP1 no CPT: qHTS for Inhibitors of human tyrosyl-DNA phosphodiesterase 1 (TDP1): qHTS in cells in absence of CPT. 15% of 420,000 active. DT40 Tdp1-/- hTDP1 cells, no CPT, ATP luminescence, 48 h. Potency, µM (top dose mostly 46.2 µM), for inactives: top-dose activity change, negative = growth inhibition, usual class: inhibitors; note: potency is the fitted concentration of half-maximal effect; nearly all actives have a fitted effect of over 55% in size
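Stably hTDP1-transfected Tdp1-null chicken DT40 cells were treated with library compounds minus camptothecin and grown for at least 48 hr at 37 °C, after which cellular ATP was quantified by luminescence.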
RORg inh: ROR gamma (mouse) transcription inhibition | P51450 | Drosophila S2 Gal4-RORgamma UAS-luciferase reporter, 20 h | Potency, µM (highest dose often 53.6 µM), for the others: at the top dose activity change, negative = inhibition, usual class: inhibitors | 5.4% of 310,000 active; note: potency is the fitted concentration of half-maximal effect; nearly all actives have a fitted effect of over 60% in size
Target sequence (P51450 whole entry, looked up, the tested form may be a part): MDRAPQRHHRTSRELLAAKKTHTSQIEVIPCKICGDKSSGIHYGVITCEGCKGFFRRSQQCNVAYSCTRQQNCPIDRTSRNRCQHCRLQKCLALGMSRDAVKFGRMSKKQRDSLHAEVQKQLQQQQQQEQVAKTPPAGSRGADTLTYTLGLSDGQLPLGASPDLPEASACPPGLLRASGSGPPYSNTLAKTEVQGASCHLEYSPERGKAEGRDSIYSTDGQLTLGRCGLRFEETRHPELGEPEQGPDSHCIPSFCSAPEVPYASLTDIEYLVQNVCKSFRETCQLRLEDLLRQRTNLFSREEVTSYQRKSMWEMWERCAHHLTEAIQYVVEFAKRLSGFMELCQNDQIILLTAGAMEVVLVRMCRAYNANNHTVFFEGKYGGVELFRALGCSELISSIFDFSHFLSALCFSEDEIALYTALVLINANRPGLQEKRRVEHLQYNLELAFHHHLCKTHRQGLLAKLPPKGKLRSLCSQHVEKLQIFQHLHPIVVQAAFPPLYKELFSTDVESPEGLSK
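Using a luciferase readout, inhibitors were identified by reduced reporter activity in Drosophila cells coexpressing a copper-inducible Gal4–ROR gamma fusion and UAS-driven Photinus luciferase, incubated 20 hr after 700 uM copper sulfate.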
ELG1 repair inh: inhibitors of ELG1-dependent DNA repair in HEK293T cells. 2.3% of 330,000 active. HEK293T ELG1-luciferase reporter, luminescence, 16 h; DNA damage induced by 5-fluorouridine. Potency, µM (highest dose often 46.1 µM), without a hit: top-dose activity change, negative = inhibition, most hits filed as inhibitors. AID 504467; note: potency is the fitted concentration of half-maximal effect; nearly all actives have a fitted effect of over 55% in size
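Overnight (16 hr) co-exposure of 2,000 cells/well to 5-fluorouridine and compound at 37 °C preceded detection. Luciferase was quantified via ONE-Glo luminescence; loss of signal denotes inhibition.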
DT40 TDP1 CPT: growth inhibition of DT40 Tdp1-/-;hTDP1 cells with camptothecin (screen for TDP1 inhibitors). 12% of 420,000 active. AID 686979. Potency, µM (highest dose often 46.2 µM), for the others: top-dose activity change, negative = growth inhibition, usual class: inhibitors. chicken DT40 Tdp1-/-;hTDP1 cells + 20 nM CPT, ATP luminescence, 48 h; note: potency is the fitted concentration of half-maximal effect; nearly all actives have a fitted effect of over 55% in size
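Chicken DT40 Tdp1-/- cells stably complemented with human TDP1 were seeded at 400 cells/well in medium containing 20 nM camptothecin, exposed to pin-transferred compounds, and grown at 37 °C for at least 48 hr. Viability was read as ATP luminescence.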
IL1B secr inh: inhibitors of inflammasome signaling (IL-1 beta secretion) | 4.7% of 360,000 active | activity change, % at 57.5 µM | THP-1 LPS/ATP IL-1B secretion, AlphaLISA, 16 h; stronger effect = lower value; in the data active = activity change below about -50%; inconclusive = mostly about -30% to -49%
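THP-1 cells pretreated 1 hr with compounds (up to 57.5 uM final), then stimulated with LPS (250 ng/mL final) plus ATP (1.25 mM final); secreted IL-1B measured by AlphaLISA after 16 hr, decreased signal indicating inhibition.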
Active calls of the source: *; u = inconclusive; x = no result given; [ ] = remark or other dose. Rows were chosen to be rich in hits. Some 21% of all compounds tested hit in one or more screens of this group. Unless noted, calls come from the whole dose curve; as a rule, active = well fitted curve in the direction sought with a large enough effect; inconclusive = small, poorly fitted or top-dose-only effect, or another doubt; inactive = no such curve, though single readings can be large; an effect the other way counts as inactive or inconclusive. % is set by controls: 0 for no effect and ±100 for the full control effect.

SMILES	VP16 counter	DT40 TDP1 no CPT	RORg inh	ELG1 repair inh	DT40 TDP1 CPT	IL1B secr inh
Cc1cccc(-c2noc(CN(C(=O)c3ccc(C)c(C)c3)C(C)C)n2)c1	x	3.7µM*	x	x	5.2µM*	x
COCC(=O)N1CCC(Oc2ccc(C(=O)N3C[C@@H]4CCC[C@H]3C4)cc2)CC1	-4%	-8%	3%	-1%	20%	-13
OCCN1CCN(C(=S)NC2CCCC2)CC1	-18%	4%	-10%	2%	21%	0
COCCNC(=O)CSc1nc2ccccc2c(=O)n1CCC(=O)N1CCN(c2ccccc2)CC1	6%[10 µM]	-19%	15%	-10%	-1%	-13
COc1cccc(NC(=O)N2CCc3nc(NCc4cccc(Oc5ccccc5)c4)ncc3C2)c1	x	21µM*	x	x	10µM*	34
C[C@H](CO)N1C[C@H](C)[C@@H](CN(C)S(=O)(=O)c2cn(C)cn2)OCc2cn(nn2)CCCC1=O	x	-15%	x	x	-6%	12
COCCn1c(N)c(C(=O)OCc2ccccc2)c2nc3ccccc3nc21	14µM*	u	u	u	-8%	8
CCOC(=O)N1CCN(C(=S)NC(=O)C23CC4CC(CC(C4)C2)C3)CC1	u	u	3.5µM*	-19%	u	14
O=C(NCC1CCCO1)c1ccc([N+](=O)[O-])o1 (stereo unspecified)	-16%	-8%	-39%	-19%	u	u
Cc1ccc(OCC(=O)c2cc(C)n(C)c2C)c([N+](=O)[O-])n1	0%	-15%	11%	u	-9%	14
COC(=O)CNC(=O)Nc1cc(C(=O)NCc2ccc(C)cc2)ccc1N1CCCC1	x	-21%	x	x	2%	x
CCOc1ccccc1NC(=O)C1CCN(S(=O)(=O)c2ccccc2)CC1	x	-22%	x	x	-5%	x
O=C(c1ccc(N2CCCC2=O)cc1)N1CCN(c2cccc(C(F)(F)F)c2)CC1	x	23µM*	x	u	16µM*	u
Cc1ccccc1N1C(=O)c2cc(N)ccc2N/C1=C\F	-2%	x	15%	x	x	x
O=C(CCc1ccc(Oc2cc([N+](=O)[O-])cc([N+](=O)[O-])c2)cc1)NC1CCCC1	0%	u	-5%	-3%	u	26
CS(=O)(=O)Nc1cccc(-c2ccc3ncnc(N4CCOCC4)c3c2)c1	1%	13µM*	u	x	4.1µM*	x
COC(=O)c1ccc(Cn2c(SCc3cccc(C)c3)nc3ccncc32)cc1	x	16µM*	x	x	u	x
C[C@H](c1ccccc1)N1C[C@H](COCc2ccccc2)Oc2cc(N3CCC[C@H]3CO)ccc2S1(=O)=O	x	u	x	x	u	20
Cc1cc(Cl)c(OCCN2C(=O)NC(C)(C)C2=O)c(Br)c1	4%	-23%	5%	7%	u	31
CCCc1ccc2oc(C(=O)N3CCN(c4cnccn4)CC3)c(C)c2c1	-4%	-26%	14%	-9%	u	1
Nc1ccc(CSc2ccccc2)cc1	x	-11%	x	x	-16%	-22
CC(=O)c1ccc2c(c1)c(C#N)c1ccccc1[n+]2[O-]	0%	18µM*	-12%	12%	13µM*	7
COc1ccc(NC(=O)C(C)N(C)Cc2ccc3ccccc3c2)cc1 (stereo unspecified)	-10%	13µM*	u	u	u	u
O=c1[nH]c(=O)n(C2OC(CO)C(O)C2O)c2c1CCCC2 (stereo unspecified)	x	-3%	x	x	-16%	4
Cc1ccc(-n2ncc(C(=O)N3CCN(c4cccc(C)c4)C(C)C3)c2C2CCN(C(=O)OC(C)(C)C)CC2)cc1 (stereo unspecified)	x	23µM*	x	x	15µM*	x
SMILES	VP16 counter	DT40 TDP1 no CPT	RORg inh	ELG1 repair inh	DT40 TDP1 CPT	IL1B secr inh
CCOC(=O)C1=C(c2ccccc2)O/C(=C(/C#N)C(F)(F)F)S1	16µM*	x	14µM*	u	x	x
CCNC(=O)C1(C)CCN(Cc2ccc(C#N)cc2)C1 (stereo unspecified)	x	-13%	x	x	-10%	49
Cc1cc(=O)[nH]c(/N=C(\N)Nc2ccc3c(c2)OCCO3)n1	-11%	3%	2%	-7%	7%	8
COc1cccc(/C=C/c2ccc3cccc(O)c3n2)c1	11µM*	7.3µM*	3.5µM*	u	u	u
CN(C)c1ncc2nc(-c3ccccc3)c(=O)n(CCC#N)c2n1	2%	-2%	-5%	x	-5%	x
Cc1cc(C)nc(N2C(=O)CC(C(C)c3ccccc3)C2=O)n1 (stereo unspecified)	0%	-17%	-18%	7%	5%	7
Cc1ccc(C)c(NC(=O)Cn2c(=O)n(Cc3ccco3)c(=O)c3oc4ccccc4c32)c1	x	10µM*	x	x	16µM*	x
O=C(NC1CCCN(Cc2ccc(Cl)cc2)C1)c1c(F)ccc(F)c1F (stereo unspecified)	2%	-10%	-3%	-4%	-35%	25
COc1ccccc1CNc1nc2ccc(C)cc2n2nnnc12	x	-25%	x	x	-21%	x
O=C(Nc1ccccc1)N1CCCC2(CCNCC2)C1	19%	-21%	-26%	x	17%	x
COc1cc(OC)c(NC(=O)c2cc(CN3CCOCC3)on2)cc1Cl	x	-19%	x	x	1%	x
CC(C)NC(=O)N1Cc2cc(C(=O)NC3CCCC3)nc(-c3cccc(-c4cccnc4)c3)c2[C@@H]1CCO	x	13µM*	x	x	u	-13
Cn1c(=O)c2c(nc(Oc3cccc(O)c3)n2C)n(C)c1=O	-1%	-14%	7%	-18%	4%	5
CCCN(CC(=O)Nc1ccc(F)c(F)c1F)C(=O)Cc1ccc(OC)c(S(=O)(=O)N2CCOCC2)c1	x	u	x	x	2%	-1
N#CCOC(=O)[C@H](Cc1c[nH]c2ccccc12)NS(=O)(=O)c1ccc(Cl)cc1	13%	-30%	1%	-1%	-20%	34
CC(C)=CCC/C(C)=C/CNC(=O)C[C@H]1C[C@H](C(=O)N2CCCCC2)[C@@]2(C)c3[nH]c4cc(-c5ccco5)ccc4c3CCN2C1=O	x	21µM*	x	-29%	u	-67*
CCc1ccc(CNc2ccc3c(c2)ncn3CC)cc1	u	u	-41%	u	u	-57*
CC(C)CCOC(=O)/C=C/c1ccccc1	-5%	x	20%	x	x	x
CCc1nc2ccc(C(=O)NCc3ccc4c(c3)OCO4)cn2c1N(CC)CCOC	x	u	x	x	u	-15
CCOC(=O)c1ccc(NC(=O)CSc2cn(CC(=O)N3CCCC3)c3ccccc23)cc1	x	18µM*	x	x	u	x
